From PubChem BioAssay AID2717 (Broad Institute, 2010)
Where “and” joins values, the source holds several entries; their conditions need not be identical. Equal entries are not always repeated. Hit rate of the full screen: of about 300,000 compounds, about 3,200 (1.1%) were called active. The sample holds actives, similar compounds and a random draw of the others, so the mix is not that of the screen. Unmarked numbers belong to inactive results. Rule as the data show it: active = inhibition above about 75%; inconclusive = no clear call, values can overlap the other calls; inactive = below that; tested in HMLE shEcad cells.

Assay: cancer stem cell viability inhibitors, primary screen, luminescence (AID 2717)
Settings: cancer stem cell-like cells viability, at 7.5 µM, active compounds read high
With CC(C)(c1ccccc1)c1ccc(OCCN2CCCC2)cc1 the inhibition was 91.2% (active). CSCCC1NC(=O)N(CC(=O)Nc2cccc(S(=O)(=O)N3CCCCCC3)c2)C1=O (configuration not stated) showed an inhibition of -15.7%. With Cc1csc(NC(=S)Nc2cccc(Cl)c2)n1 the inhibition was 78.6% (active). Compound CCOC(=O)C1CCCN(C(=O)CSc2nnc3nc(C)cc(C)n23)C1 (configuration not stated) has an inhibition of 8.11%. O=C1c2ccccc2C(=O)N1CCC#Cc1ccc2cc(C3(O)CCCCC3)oc(=O)c2c1 gave an inhibition of 4.37%. In the case of CC(=O)Nc1cccc(Nc2nc(-c3cccs3)nc3ccccc23)c1, the inhibition is reported as 33.9%. For CCOCCn1c(-c2ccccc2)nc2ccccc21, the inhibition was -0.165%. In the case of O=C(CC1NCCc2ccccc21)Nc1cccc(Cl)c1 (configuration not stated), the inhibition is reported as 7.22%. In the case of COc1ccc(N2CCN(C(CNS(=O)(=O)c3ccc(C)cc3)c3ccccc3)CC2)cc1 (configuration not stated), the inhibition is reported as 20.2%. In the case of CC(NC(=O)c1ccc(N2CCNCC2)c([N+](=O)[O-])c1)C12CC3CC(CC(C3)C1)C2 (configuration not stated), the inhibition is reported as 86.5% (active). O=C(OCC(=O)N1CCCCC1)c1ccc(OC(F)(F)F)cc1 gave an inhibition of -0.262%. Work on CC(C)c1ccc(NC(=S)NNc2ccc(Cl)c(C(=O)O)c2)cc1 yielded an inhibition of -18.1%. O=C(NNS(=O)(=O)c1c(F)cc(F)c(Cl)c1F)C12CC3CC(CC(C3)C1)C2 showed an inhibition of -12.7%. In the case of CC(C)CC(=O)N1CCN(Cc2cccc(Cl)c2)CC1, the inhibition is reported as -2.32%. CCCN(CC1CC1)C(=O)COC(=O)c1ccc(C)cc1O gave an inhibition of -16%. N#Cc1ccc(CN2CCN(CC(=O)Nc3ccccc3C(=O)NC3CC3)CC2)cc1 showed an inhibition of -9.82%. O=C(NNC(=O)c1cccc(S(=O)(=O)Nc2ccc(Cl)cc2)c1)c1ccc(=O)[nH]c1 gave an inhibition of -9.6%. With O=C1/C(=C\c2cccnc2)CN(Cc2ccccc2)C/C1=C\c1cccnc1 the inhibition was 90.1% (active). For Cc1ccc(NC(=S)NC(NC(=O)Cc2cccc3ccccc23)C(Cl)(Cl)Cl)cc1 (configuration not stated), the inhibition was 192% (active). In the case of COc1ccc(-c2sc3ccc(OC)cc3c2C#Cc2ccccn2)cc1, the inhibition is reported as 111% (active). COc1cc(OC)cc(-c2c(C#Cc3ccsc3)c3cc(-c4ccc(OC)cc4F)ccc3n2C)c1 showed an inhibition of 0.462%. For Cc1cccc(C(=O)OCC(=O)NC(C)C2CC3CCC2C3)c1O (configuration not stated), the inhibition was -4.77%. COc1ccc(Nc2nc(-c3cccnc3)nc3ccccc23)cn1 gave an inhibition of 2.87%. For CC(C)(C)OC(=O)C[C@@H]1C/C=C\C[C@H](CC(=O)N[C@@H](CO)Cc2ccccc2)C(=O)N[C@H](Cc2ccccc2)COC1=O, the inhibition was -5.32%. For COc1ccc(C(=O)OCc2cc(=O)n3ccsc3n2)cc1F, the inhibition was -8.98%. With COc1ccc(CNc2nc(NCc3ccc(OC)cc3)c3ncn(C4CCCC4)c3n2)cc1 the inhibition was 62.8%. In the case of COc1ccc(/C=C/c2c(-c3cccc(C)c3)oc3ccc(-c4ccc5c(c4)OCO5)cc23)cc1, the inhibition is reported as -7.1%. In the case of Cc1ccc(NNC(=O)c2cccs2)cc1Cl, the inhibition is reported as 90.5% (active). COc1ccc2c(CC(=O)NNC(=O)c3ccccc3F)coc2c1 showed an inhibition of -7.08%. Work on CCC1(C)NC(=O)N(CC(=O)N2CCN(c3cccc(Cl)c3)CC2)C1=O (configuration not stated) yielded an inhibition of 3.29%. For O=C(Nc1cccc(S(=O)(=O)NC2=NCCC2)c1)c1ccc(F)cc1F, the inhibition was 17.5%. For O=C(O)c1ccc(NC(=O)c2ccc(COc3ccc(Cl)cc3)o2)cc1, the inhibition was -2.6%. COc1ccc(Cc2nc(-c3ccccn3)no2)cc1OC showed an inhibition of -15.9%. Compound COc1ccc(OC)c(NC(=O)COC(=O)Cc2ccsc2)c1 has an inhibition of -8.27%. For COC(=O)c1cc2nc(-c3ccccc3)cc(C(F)(F)F)n2n1, the inhibition was -6.63%. With O=C(Nc1ccccc1Cl)/C(Cl)=C(\Cl)S(=O)c1ccccc1 (configuration not stated) the inhibition was 145% (active). In the case of Cc1noc(C)c1NC(=O)Nc1ccc2c(c1)C(=O)N([C@H](C)CO)C[C@H](C)[C@@H](CN(C)S(=O)(=O)c1cn(C)cn1)O2, the inhibition is reported as -15.6%. For CCN(CC)CCCNC(=O)c1cc2c(=O)[nH]c3ccc(C)cc3c2s1, the inhibition was -3.35%. O=C(Nc1cccc(S(=O)(=O)N2CCCCC2)c1)c1cncc(Br)c1 showed an inhibition of -3.28%. Compound FC(F)(F)c1cccc(NC(=S)Nc2cccc(Cl)c2)c1 has an inhibition of 52.9%. For CN1C(=O)/C(=C/c2ccc(C(=O)NC3CCCC3)cc2)Oc2ccccc21, the inhibition was 2.95%. Cc1ccc(C)c(NC(=O)COC(=O)c2nn(C)c(=O)c3ccccc23)c1 showed an inhibition of -4.9%. Compound COc1ccc(Cl)cc1NC(=O)CN1CCN(C(=O)N2CCOCC2)CC1 has an inhibition of -6.19%. COc1cc2c(-c3ccc4c(c3)OCO4)c(-c3ccsc3)oc(=O)c2cc1OC gave an inhibition of 8.35%. Compound COc1ccc(S(=O)(=O)N2CCCCCC2)cc1NC(=O)Cc1ccc(OC)c(OC)c1 has an inhibition of -7.41%. Cc1ccc(-c2csc(NC3OC(=O)c4ccccc43)n2)cc1 (configuration not stated) gave an inhibition of -24.8%. Cc1cc(C)nc(S/C=C/C(=O)c2ccccc2)n1 gave an inhibition of 49.1%. O=C(COC(=O)c1ccc(O)cc1O)c1ccc2c(c1)OCCO2 showed an inhibition of 8.44%. In the case of COc1cc2cc(C(=O)N/N=C/c3cccc(OC)c3OC)[nH]c2cc1OC, the inhibition is reported as 8.69%. For CCOc1ccc(Br)cc1S(=O)(=O)Nc1ccc(S(=O)(=O)Nc2cc(C)on2)cc1, the inhibition was -12.8%. With Cc1cc(N=Nc2ccc3ccccc3c2)ccc1O the inhibition was 112% (active). For C[C@]12C=CC(=O)C=C1CC[C@@H]1[C@@H]2C(=O)C[C@@]2(C)[C@H]1CC[C@]2(O)C(=O)CO, the inhibition was -3.96% and -10.9%. CCCCCCSc1ccc(-c2nc3ccc(Cl)cn3c2NCc2ccccc2)cc1 showed an inhibition of 61.1%. In the case of COc1ccc(S(=O)(=O)N(C)C[C@H]2Oc3ccc(NS(=O)(=O)c4cccs4)cc3CC(=O)N([C@H](C)CO)C[C@H]2C)cc1, the inhibition is reported as -7.45%. For CN(Cc1ccccc1)C(=O)COC(=O)/C=C/c1ccc2c(c1)OCO2, the inhibition was -12%. CC(C)CC1(C)NC(=O)N(CC(=O)Nc2ccc3c(c2)OCCO3)C1=O (configuration not stated) gave an inhibition of -19%. In the case of COc1cc(OC)cc(C(=O)NNC(=O)Cc2cccs2)c1, the inhibition is reported as -7.32%. Cc1ccc(NNC(=O)c2c(F)cccc2Cl)cc1Cl gave an inhibition of -4.9%. Cc1cccc(NC(=O)c2ccc(COc3ccccc3[N+](=O)[O-])o2)n1 gave an inhibition of 54.5%. For COc1ccc2sc(-c3ccc(N(C)C)cc3)c(-c3ccc4cc[nH]c4c3)c2c1, the inhibition was 83.3% (active). Compound Cc1[nH]n(-c2ccccc2)c(=O)c1/C=N/NC(=O)c1ccoc1C has an inhibition of 35.2%. With Cc1cc(NC(=O)COC(=O)/C=C/c2ccc(C)o2)no1 the inhibition was -11.7%. With Cc1cc(C(=O)OCC(=O)N2C(C)CCCC2C)c2ccccc2n1 (configuration not stated) the inhibition was -3.37%. For O=[N+]([O-])c1cc(S(=O)(=O)Nc2cccc(Cl)c2)ccc1N=Nc1c(O)[nH]c2ccccc12, the inhibition was 96.2% (active). CC1CCCCN1CCCNc1ccc(C(CC(N)=O)NC(=O)c2ccccc2)cc1[N+](=O)[O-] (configuration not stated) gave an inhibition of 6.07%. For CN(C)c1ccc(/C=C/C(=O)c2ccc(C(C)(C)C)cc2)cc1[N+](=O)[O-], the inhibition was 75.4% (active). N#Cc1c(NC(=O)CCCN2C(=O)c3ccccc3C2=O)oc(-c2ccccc2)c1-c1ccccc1 showed an inhibition of -2.49%. CC(NC(=O)COC(=O)c1ccc2ccccc2n1)c1ccccc1 (configuration not stated) gave an inhibition of 2.66%. Work on CN1CCN(c2ccc(S(=O)(=O)Nc3ccccc3)cc2[N+](=O)[O-])CC1 yielded an inhibition of 49.9%. With O=C1NC(=Nc2ccc(Cl)cc2)SC1Cc1cccc(Cl)c1Cl (configuration not stated) the inhibition was 76.5% (active). CCOC(=O)N1CCN(C(=O)c2ccc(S(=O)(=O)Nc3cccc(C(F)(F)F)c3)cc2)CC1 gave an inhibition of 8.22%. In the case of CC(=O)C12CC(C)=C(C)CC1CC1C3CCC4=CC(=O)CCC4(C)C3CCC12C (configuration not stated), the inhibition is reported as 76.7% (active). For O=C(COC(=O)c1cc[n+]([O-])cc1)Nc1ccc(Cl)c(C(F)(F)F)c1, the inhibition was 13.8%. Cc1ccc(-c2nc(C#N)c(NCCCn3ccnc3)o2)cc1 gave an inhibition of -10.2%. Work on CCN(CC)S(=O)(=O)c1ccc(N2CCCC2)c(NC(=O)c2ccc([N+](=O)[O-])o2)c1 yielded an inhibition of 27.4%. With CCn1nnc2cc(C(=O)Nc3ccc(C(=O)OC(C)C)cc3)ccc21 the inhibition was -0.631%. In the case of S=c1[nH]nc(-c2cccnc2)n1/N=C/C(Cl)=C\c1ccccc1, the inhibition is reported as 8.61%. For Cc1cccc(NC(=O)c2nc(S(=O)(=O)Cc3ccccc3)ncc2Cl)c1, the inhibition was 109% (active). Compound C[C@H](CO)N1C[C@H](C)[C@@H](CN(C)C(=O)Nc2ccc3c(c2)OCO3)Oc2c(cccc2N(C)C)C1=O has an inhibition of -12.1%. In the case of CN1CCN(C(=O)c2ccc(-c3ccc(Br)cc3)o2)CC1, the inhibition is reported as 44%. CC1(C)CC[C@]2(C(=O)O)CC[C@]3(C)C(=CCC4[C@@]5(C)CC[C@H](O)C(C)(C)C5[C@H](O)C[C@]43C)[C@@H]2C1 (some centres not stated) showed an inhibition of -4.41%. CCN(C(=O)COC(=O)c1ccccc1O)c1cccc2ccccc12 showed an inhibition of -18.3%. For COc1ccc(NC(=O)/C(Cl)=C(/Cl)S(=O)Cc2ccc(C)cc2)cn1 (configuration not stated), the inhibition was 112% (active). O=C(Oc1ccc(Br)cc1)c1cccnc1 gave an inhibition of 4.5%. For COc1cc(OC)c(C(=O)NNC(=O)c2ccccc2-n2cccc2)cc1OC, the inhibition was 17.7%. With CN(CC(=O)NC1CCN(Cc2ccccc2)CC1)S(=O)(=O)c1ccc(Cl)s1 the inhibition was -6.54%. For S=C(Nc1cccc(Cl)c1)Nc1ccc2c(c1)OCCO2, the inhibition was 4.65%.
